In PubChem BioAssay (NCI):
Compounds without any hit were thinned out: in the full panel of roughly 83,000, 20% have a hit.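 Each cell line was grown in a 96-well plate and treated with one concentration of compound for 48 hours. Values below 10 were considered active.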 A number with no mark means an inactive call. Activity calls are given as the source filed them.

System: SF-268 CNS
Experiment: NCI-60 one-dose screen, 48 h (100 = growth as untreated, 0 = no growth, -100 = all killed)
Details: 10 µM unless noted

| SMILES | growth |
| --- | --- |
| CN1CCN(c2nc(-c3csc(-c4cccs4)n3)cc3ccccc23)CC1 | 49.6% |
| O=C(O[C@@H]1Cc2c(O)cc(O)cc2O[C@@H]1c1cc(O)c(O)c(O)c1)c1cc(O)c2c(c1)OCO2 | 97% |
| C/C(Cc1ccc(Cl)cc1)=C(/c1ccc(Cl)cc1)c1ccc(OCCN2CCCC2)cc1 | 92.4% |
| Cc1cc(N(CCCNc2ccnc3cc(Cl)ccc23)Cc2ccco2)nc(N2CCOCC2)n1 | 77.7% |
| Cc1ccccc1-c1nc(C(Cl)Cl)nc2cc(-c3ccccc3)nn12 | 88.1% |
| O=C1/C(=C\C(Cl)=C/c2ccc([N+](=O)[O-])cc2)SC(=S)N1CCc1ccc(O)cc1 | 9.96% (active) |
| Brc1ccc2c(c1)c(-c1nc(-c3c[nH]c4ncccc34)cs1)cn2CCCN1CCCCC1 | 7.71% (active) |
| Cn1c(/C(C#N)=C/c2ccc3ccccc3c2)cc2ccccc21 | 42.9% |
| CN(CSc1ccc(Cl)cc1)c1ccc(CSc2ccc(Cl)cc2)cc1 | 43.3% |
| CCNCCCn1c2c(c3ccc([N+](=O)[O-])cc3c1=O)C(=O)c1cc(OC)cnc1-2 | 1.69% (active) |
| CC1(C)NC2=C(C(Nc3cccnc3)N1)C(c1ccc([N+](=O)[O-])cc1)C(C(=O)c1ccc(N=[N+]=[N-])cc1)O2 (stereo not given) | 101% |
| COc1ccc(C2C(C#N)=C(N)Oc3c2sc2c(F)cccc32)cc1 (stereo not given) | 42.6% |
| COc1cc(-c2cc3ncccc3c3[nH]c(=O)c4cccnc4c23)cc(OC)c1OC | 51.2% |
| CCCCC/C(=C\c1ccccc1)C1OC(C)C(C)O1 (stereo not given) | 95.3% |
| COc1ccc2c(c1)c(-c1nc(-c3c[nH]c4ncccc34)cs1)cn2CCNC(=O)OC(C)(C)C | 83.5% |
| COc1cc(/C=C/c2cc(/C=C/c3ccc(O)c(OC)c3)n(-c3ccccc3)c(=O)n2)ccc1O | 72.3% |
| CCN1CCN(C(=O)[C@]23CC[C@@H](C)[C@H](C)[C@H]2C2=CC[C@@H]4[C@@]5(C)C/C(=C/c6cccc(OC)c6OC)C(=O)C(C)(C)[C@@H]5CC[C@@]4(C)[C@]2(C)CC3)CC1 | 45.5% |
| COc1cc2c(cc1-c1c(C)noc1C)ncc1nc(C3CCCCC3)n([C@@H](C)COC(F)F)c12 | 55.6% |
| CC(=O)OC[C@]12CC[C@@H](/C(C)=N/O)[C@@H]1[C@H]1CC[C@@H]3[C@@]4(C)CCCNC(C)(C)[C@@H]4CC[C@@]3(C)[C@]1(C)CC2 | 62.8% |
| Brc1cnc2[nH]cc(-c3nnc(-c4ccccc4)o3)c2c1 | 81.2% |
| COc1ccc2[nH]c(-c3ccc(Cl)cc3)cc(=O)c2c1 | 98.2% |
| CCN1CCN(C(=O)[C@]23CCC(C)(C)C[C@@H]2C2=CC[C@@H]4[C@@]5(C)C/C(=C/c6ccncc6)C(=O)C(C)(C)[C@@H]5CC[C@@]4(C)[C@]2(C)CC3)CC1 | 14.8% |
| COc1ccc(/C=C(\C#N)c2cc3ccccc3n2S(C)(=O)=O)cc1 | 88% |
| Cc1ccc(S(=O)(=O)Nc2ccc(-c3cc(-c4cccc(F)c4)c(C#N)c(=O)[nH]3)cc2)cc1 | 74.2% |
| N#CC1=C(N)Oc2c(c(N)nn2-c2ccccc2)C1c1ccc(Cl)cc1 (stereo not given) | 94.1% |
| C=C(C)[C@@H]1CC[C@]2(CN)CC[C@]3(C)[C@H](CC[C@@H]4[C@@]5(C)CCC(=O)NC(C)(C)[C@@H]5CC[C@]43C)[C@@H]12 | 64.5% |
| CC1(C)[C@@H](O)CC[C@]2(C)[C@H]3CC[C@@H]4[C@H]5[C@H](C(=O)/C=C/c6ccc(C(F)(F)F)cc6)CC[C@]5(CO)CC[C@@]4(C)[C@]3(C)CC[C@@H]12 | 75.5% |

System: SF-295 CNS
Experiment: as above
Details: 10 µM unless noted

| SMILES | growth |
| --- | --- |
| N#CC1=C(N)Oc2c(c(N)nn2-c2ccccc2)C1c1ccc(Cl)cc1Cl (stereo not given) | 106% |
| C=C(C)[C@@H]1CC[C@]2(C=O)CC[C@]3(C)[C@H](CC[C@@H]4[C@@]5(C)C/C(=C/c6cccnc6)C(=O)C(C)(C)[C@@H]5CC[C@]43C)[C@@H]12 | 86.9% |
| C=C(C)[C@@H]1CC[C@]2(C(=O)N3CCN(CC)CC3)CC[C@]3(C)[C@H](CC[C@@H]4[C@@](C)(CCC(=O)N5CCN(CC)CC5)[C@H](C(=C)C)CC[C@]43C)[C@@H]12 | 47.8% |
| CCN1CCN(C(=O)[C@]23CCC(C)(C)C[C@H]2C2=CC[C@@H]4[C@@]5(C)CC/C(=N/O)C(C)(C)[C@@H]5CC[C@@]4(C)[C@]2(C)CC3)CC1 | 65.7% |
| N#CC1=C(N)Oc2c(sc3c(F)cccc23)C1c1ccc(Cl)cc1 (stereo not given) | 20.2% |
| O=C1c2cccc3cccc(c23)C(=O)N1CC#Cc1ccc2c3c(cccc13)C(=O)N(CCN1CCNCC1)C2=O | 94.1% |
| C=C(C)[C@@H]1CC[C@]2(/C=N/Nc3ccncc3)CC[C@]3(C)[C@H](CC[C@@H]4[C@@]5(C)CCCNC(C)(C)[C@@H]5CC[C@]43C)[C@@H]12 | 99.1% |
| Cc1ccnc2c(OCc3ccccc3)cccc12 | 89.9% |
| C=CC(=O)N[C@H](Cc1ccc(-c2cc(Cl)cc(Cl)c2)cc1)[C@H](O)[C@@H](O)C(=O)O | 82.8% |
| C=COCCCCCCCCCCCCCCCCCC | 118% |
| COc1cc2ncnc(Nc3ccc(Oc4ccnc(C)c4)c(C)c3)c2cc1NC(=O)CC1CCSS1 (stereo not given) | -65.3% (active) |
| CN1CCN(c2nc(-c3csc(-c4cccs4)n3)cc3ccccc23)CC1 | 83% |
| O=C(O[C@@H]1Cc2c(O)cc(O)cc2O[C@@H]1c1cc(O)c(O)c(O)c1)c1cc(O)c2c(c1)OCO2 | 103% |
| C/C(Cc1ccc(Cl)cc1)=C(/c1ccc(Cl)cc1)c1ccc(OCCN2CCCC2)cc1 | 92.9% |
| Cc1cc(N(CCCNc2ccnc3cc(Cl)ccc23)Cc2ccco2)nc(N2CCOCC2)n1 | 62.7% |
| Cc1ccccc1-c1nc(C(Cl)Cl)nc2cc(-c3ccccc3)nn12 | 81.6% |
| O=C1/C(=C\C(Cl)=C/c2ccc([N+](=O)[O-])cc2)SC(=S)N1CCc1ccc(O)cc1 | -31.4% (active) |
| Brc1ccc2c(c1)c(-c1nc(-c3c[nH]c4ncccc34)cs1)cn2CCCN1CCCCC1 | 27.3% |
| Cn1c(/C(C#N)=C/c2ccc3ccccc3c2)cc2ccccc21 | 3.45% (active) |

| SMILES | growth |
| --- | --- |
| CN(CSc1ccc(Cl)cc1)c1ccc(CSc2ccc(Cl)cc2)cc1 | 70.5% |
| CCNCCCn1c2c(c3ccc([N+](=O)[O-])cc3c1=O)C(=O)c1cc(OC)cnc1-2 | -1.1% (active) |
| CC1(C)NC2=C(C(Nc3cccnc3)N1)C(c1ccc([N+](=O)[O-])cc1)C(C(=O)c1ccc(N=[N+]=[N-])cc1)O2 (stereo not given) | 104% |
| COc1ccc(C2C(C#N)=C(N)Oc3c2sc2c(F)cccc32)cc1 (stereo not given) | 20.2% |
| COc1cc(-c2cc3ncccc3c3[nH]c(=O)c4cccnc4c23)cc(OC)c1OC | 12.6% |
| CCCCC/C(=C\c1ccccc1)C1OC(C)C(C)O1 (stereo not given) | 104% |
| COc1ccc2c(c1)c(-c1nc(-c3c[nH]c4ncccc34)cs1)cn2CCNC(=O)OC(C)(C)C | 85.1% |
| COc1cc(/C=C/c2cc(/C=C/c3ccc(O)c(OC)c3)n(-c3ccccc3)c(=O)n2)ccc1O | 88% |
| CCN1CCN(C(=O)[C@]23CC[C@@H](C)[C@H](C)[C@H]2C2=CC[C@@H]4[C@@]5(C)C/C(=C/c6cccc(OC)c6OC)C(=O)C(C)(C)[C@@H]5CC[C@@]4(C)[C@]2(C)CC3)CC1 | 50.7% |
| COc1cc2c(cc1-c1c(C)noc1C)ncc1nc(C3CCCCC3)n([C@@H](C)COC(F)F)c12 | 45.3% |
| CC(=O)OC[C@]12CC[C@@H](/C(C)=N/O)[C@@H]1[C@H]1CC[C@@H]3[C@@]4(C)CCCNC(C)(C)[C@@H]4CC[C@@]3(C)[C@]1(C)CC2 | 84.5% |
| Brc1cnc2[nH]cc(-c3nnc(-c4ccccc4)o3)c2c1 | 85.8% |
| COc1ccc2[nH]c(-c3ccc(Cl)cc3)cc(=O)c2c1 | 97% |
| CCN1CCN(C(=O)[C@]23CCC(C)(C)C[C@@H]2C2=CC[C@@H]4[C@@]5(C)C/C(=C/c6ccncc6)C(=O)C(C)(C)[C@@H]5CC[C@@]4(C)[C@]2(C)CC3)CC1 | -55.9% (active) |
| COc1ccc(/C=C(\C#N)c2cc3ccccc3n2S(C)(=O)=O)cc1 | 71.6% |
| Cc1ccc(S(=O)(=O)Nc2ccc(-c3cc(-c4cccc(F)c4)c(C#N)c(=O)[nH]3)cc2)cc1 | 87.9% |
| N#CC1=C(N)Oc2c(c(N)nn2-c2ccccc2)C1c1ccc(Cl)cc1 (stereo not given) | 96.6% |
| C=C(C)[C@@H]1CC[C@]2(CN)CC[C@]3(C)[C@H](CC[C@@H]4[C@@]5(C)CCC(=O)NC(C)(C)[C@@H]5CC[C@]43C)[C@@H]12 | 82.1% |
| CC1(C)[C@@H](O)CC[C@]2(C)[C@H]3CC[C@@H]4[C@H]5[C@H](C(=O)/C=C/c6ccc(C(F)(F)F)cc6)CC[C@]5(CO)CC[C@@]4(C)[C@]3(C)CC[C@@H]12 | 72.1% |
